VACV mCherry inh: inhibitors of vaccinia virus infection (mCherry reporter signal). Vaccinia virus mCherry reporter infection, fluorescence. Potency, µM (series often up to 36.5 µM), for the others: top-dose activity change, negative = inhibition, actives largely listed as inhibitors. actives 0.63% (n = 310,000). AID 720579; calls by dose curve; tested in A549 cells; note: nearly all actives have a fitted effect of over 35% in size
Pf growth 96h: P. falciparum growth inhibition at 96 hour, primary screen for plastid delayed-death inhibitors. actives 6.9% (n = 320,000). P. falciparum luciferase reporter growth, 96 h. Potency, µM (doses to about 28.7 µM), inactives show at the top dose activity change, negative = inhibition, hits mostly inhibitors
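P. falciparum expressing integrated firefly luciferase grown in erythrocytes (2% hematocrit, 0.05% parasitemia final) with compounds for 96 hours at 37 C, 5% CO2. Growth inhibition read as loss of luminescence after adding luciferase detection reagent.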
VACV Venus inh: vaccinia inhibition (Venus reporter); Potency, µM (highest dose often 36.5 µM), inactives show top-dose activity change, negative = inhibition, most hits filed as inhibitors; Vaccinia virus Venus reporter expression, fluorescence; actives 0.46% (n = 330,000); calls by dose curve; tested in A549 cells; note: nearly all actives have a fitted effect of over 30% in size
AMA1 RON2 block: AMA1-RON2 (P. falciparum) interaction inhibition; AlphaScreen AMA1-biotinylated RON2 peptide binding; Potency, µM (highest dose often 58.2 µM), for the others: at the top dose activity change, negative = inhibition, actives largely listed as inhibitors; actives 0.2% (n = 360,000); AID 720542;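 note: 0% = vehicle wells and -100% = peptide control; nearly all actives have a fitted effect of over 45% in size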
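AMA1 (3D7) with his tag at 25 nM final met compounds first, then biotinylated RON2 peptide at 25 nM; detection used donor plus acceptor beads, 10 µg/mL apiece, read by AlphaScreen after 30 min at room temperature.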
Pf growth 48h: P. falciparum growth inhibition at 48 hours (one generation); Potency, µM (series often up to 28.7 µM), for inactives: top-dose activity change, negative = inhibition, usual class: inhibitors; P. falciparum luciferase growth in erythrocytes, 48 h; actives 5.9% (n = 310,000); AID 504832
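Read-out is firefly luciferase luminescence from an integrated reporter in P. falciparum, so falling signal marks reduced parasite growth. Infected erythrocytes were at 2% hematocrit and 0.1% parasitemia (final) in Albumax-supplemented RPMI 1640.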
Numbers without * were called inactive; i = inactive; ? = inconclusive; · = not tested or not shown; [ ] = remark or other dose. Most compounds without a hit are left out; they make up all but 8.7% or so of the library. Unless noted, calls come from the whole dose curve; as a rule, active = well fitted curve in the direction sought with a large enough effect; inconclusive = small, poorly fitted or top-dose-only effect, or another doubt; inactive = no such curve, though single readings can be large; an effect the other way counts as inactive or inconclusive. Unless noted, % is set by controls: 0 for no effect and ±100 for the full control effect; potency is the fitted concentration of half-maximal effect.

SMILES	VACV mCherry inh	Pf growth 96h	VACV Venus inh	AMA1 RON2 block	Pf growth 48h
CN(C)S(=O)(=O)c1cccc(-c2nnc(SCc3ccc4c(c3)OCCO4)o2)c1	-12%[1.46 µM]	?	-19%	-8%	17µM*
COc1ccc(Cl)cc1NC(=O)C(C)NC(c1ccccc1)c1ccccc1 (stereo not given)	i	2.9µM*	-13%	-7%	13µM*
COc1ccc2c(c1)c(=O)c(S(=O)(=O)c1ccc(F)cc1)cn2Cc1ccccc1Cl	-3%	·	-3%	·	·
O=C(CN1C(=O)c2ccccc2S1(=O)=O)N1CCN(c2ccccc2F)CC1	-3%	5.9µM*	-16%	-7%	72%
OC(Cn1nnc2ccccc21)Cn1c(C(F)(F)F)nc2ccccc21 (stereo not given)	·	?	-7%	3%	27%
CCOc1ccc(CNC(=S)N/N=C\c2ccc([N+](=O)[O-])cc2)cc1	-28%	?	-18%	41%	13µM*
O=C(CCCCCn1c(=O)[nH]c2ccsc2c1=O)N1CCCCC1	-11%	?	-11%	-3%	12µM*
COc1ccc2nc(C)cc(N/N=C/c3ccccc3)c2c1	14µM*	0.15µM*	?	4%	0.15µM*
O=C(NCCN1CCOCC1)c1cc(-c2cccs2)on1	?	9.3µM*	-19%	6%	62%
CCCCNC(=O)c1cc(-c2ccc(OC)cc2)on1	·	?	·	30%	130%
Clc1cccc(-c2nc(NCCCN3CCOCC3)c3ccccc3n2)c1	i	?	-27%	-2%	?
C[C@H](NC(=O)c1nc[nH]c1C(=O)N[C@@H](C)C(=O)OC(C)(C)C)C(=O)OCc1ccccc1	i	1%	-8%	149%	-2%
COc1ccc(Cl)cc1NC(=O)Cn1cc2c(n1)CCC(C)C2 (stereo not given)	-14%	·	-12%	·	·
CCOc1ccc(OCC)c(NC(=O)CN2CCN(c3cc(C)ccc3C)CC2)c1	i	?	-20%	?	?
COc1ccc(-n2cc(C(=O)NCCc3ccc(C)cc3)c3ccccc3c2=O)cc1	-11%	·	-11%	·	·
COc1ccc(OC)c(CNC(=O)c2ccc3c(c2)c(C)c(C)n3Cc2ccc(Cl)cc2)c1	-28%	·	-18%	·	·
C=CCn1c(SCC(=O)Nc2cc(C)on2)nc2sc(C)c(C)c2c1=O	-7%	-19%	-19%	0%	·
CN1C(=O)C(=Cc2ccccc2OCCOc2ccc([N+](=O)[O-])cc2)C(=O)N(C)C1=O	i	12µM*	-8%	13%	4%
CN(c1cc2c(c3c1ccn3C)C1CCC2C1)C1CCCCC1 (stereo not given)	9%	·	-2%	16µM*	·
O=C(CSc1n[nH]c(-c2ccccc2)n1)NCCCc1ccccc1	-8%	·	-17%	·	·
COCCOC(=O)c1[nH]c2c(c1C)C(=O)CC(c1cc(OC)c(OC)c(OC)c1)C2 (stereo not given)	i	9.3µM*	-21%	9%	5.2µM*
COc1ccc(C2(CNC(=O)c3ccc(OC)c([N+](=O)[O-])c3)CCOCC2)cc1OC	·	2.3µM*	·	-17%	-8%
Oc1ccccc1CNCc1ccccc1	-23%	?	-11%	0%	?
CN1CCN(C(=S)c2ccc(-c3cc(Cl)ccc3Cl)o2)CC1	·	1%	·	?	?
Cc1cc(C(=O)N/N=C/c2c(C)nn(-c3ccccc3)c2C)n[nH]1	i	?	-14%	66%	-11%
SMILES	VACV mCherry inh	Pf growth 96h	VACV Venus inh	AMA1 RON2 block	Pf growth 48h
COc1ncccc1C(=O)N1CCCC(C(=O)c2cc(F)ccc2F)C1 (stereo not given)	·	-4%	·	3%	0%
CSc1ccc(/C=C/c2cc(=O)c3ccccc3[nH]2)cc1	-17%	-6%	-13%	-5%	1.9µM*
Cc1ccc(-c2nc(C3CCN(S(=O)(=O)c4ccc(C(C)(C)C)cc4)CC3)no2)cc1	?	2.9µM*	-18%	-4%	·
Cc1nc(C)c(CC(=O)N2CCOc3ccc(CN4CCOCC4)cc3C2)s1	-8%	·	-6%	·	·
CCNc1nc(NCC)n2c(SCC(=O)Nc3ccc(Br)cc3F)nnc2n1	-3%	?	-16%	4%	12µM*
O=C(c1ccc(Cl)cc1)N1CCN(C(=O)C2CCCCC2)CC1	-8%	5.9µM*	5%	-7%	8%
CCOc1ccc(N2CC(NC(=O)/C=C\c3ccc4c(c3)OCO4)CC2=O)cc1 (stereo not given)	-10%	·	-11%	·	·
COc1ccc2ccc(OCC(=O)Nc3cc(C)on3)cc2c1	·	?	·	-1%	12µM*
O=C(Nc1ccccc1F)c1cnc(N2CCCCC2)c2ccccc12	i	·	-17%	·	·
Cc1onc(-c2c(F)cccc2Cl)c1C(=O)NC1C(=O)N2C1SC(C)(C)C2C(=O)O (stereo not given)	·	-23%	·	·	-14%
CC(C)C(=O)N1CCN(c2ccc(NC(=O)c3ccc(Br)o3)cc2)CC1	-23%	·	-17%	13%	-25%
O=C(c1ccco1)N1CCN(c2ccnc3cc(Cl)ccc23)CC1	·	16%	·	-4%	?
COC(=O)c1c(NC(=O)CC2SC(N)=NC2=O)sc2c1CCC(C)C2 (stereo not given)	-20%	3.7µM*	-21%	4%	5%
CCN(CC)c1cc2c(cc1F)c(=O)c(S(=O)(=O)c1ccc(C)cc1)cn2Cc1ccc(F)cc1	-16%	·	-18%	·	·
CCC(=O)Nc1nc(C)c(-c2csc(Nc3cccc(O)c3)n2)s1	·	-19%	·	-1%	·
CC(C)[C@@H]1CC[C@@H](C)CC1=O	i	·	0%	·	·
O=C(CC1C(=O)NCCN1Cc1ccccn1)NCCc1ccccc1F (stereo not given)	i	?	-6%	0%	4.7µM*
CCOc1ccc(-c2cc(C(=O)Nc3ccc4c(c3)OCCO4)c3ccccc3n2)cc1	·	31%	-4%	-1%	108%
COc1ccc(/C=N/NC(=O)c2cccnc2)cc1CN1CCc2ccccc2C1	-22%	10µM*	-8%	-5%	10µM*
O=C(Nc1nc(-c2ccc(Br)cc2)ns1)c1ccc(F)cc1	-6%	·	-19%	·	·
CCOc1ccc(Br)cc1S(=O)(=O)Nc1ccccc1N1CCOCC1	?	·	-29%	8%	8.3µM*
CCOC(=O)c1c(/N=C/c2cccc(C)c2O)sc2c1CCN(C)C2	i	1.7µM*	-2%	-18%	?
COc1ccc(NC(=O)Cn2ncc3c2-c2ccccc2OC3)cc1Cl	-19%	·	-12%	·	·
COc1ccc(S(=O)(=O)N2CCN(C(=O)COc3ccccc3)CC2)cc1	-7%	7.4µM*	-13%	-3%	-12%
COc1ccc2c(c1)c(/C=N/Nc1nc3ccccc3[nH]1)c(C)n2C	?	1.7µM*	-22%	-2%	1.5µM*
O=C(Nc1cnc(N2CCN(c3ccccc3)CC2)c(C(=O)O)c1)c1cccs1	3%	·	-5%	·	·
CN(Cc1ccccc1)C(=O)CCSc1nc(-c2ccc3c(c2)OCO3)cc(C(F)(F)F)n1	-29%	-2%	-13%	0%	9.3µM*
